According to PubChem BioAssay AID1963322 (National Center for Advancing Translational Sciences (NCATS), 2024):
Records with an inconclusive call do not appear. A call without a number means that no potency is given here. Active and inactive are the calls of the source. Calls come from the whole dose curve.

target: cAMP-dependent protein kinase catalytic subunit alpha (Homo sapiens) (UniProt P17612); experiment: Protein Kinase A (PKA-HiBiT) SDR gain of signal screen; details: PKA-HiBiT structural dynamics response (SDR), luminescence gain of signal; series mostly up to 32.9 µM
Text: National Center for Advancing Translational Sciences (NCATS),
National Institute of Health (NIH), Maryland
Discovery and optimization of novel protein-binding ligands underlies many of the methods and applications of biology, drug discovery, clinical diagnostics, and environmental toxicology. Assays for detecting the interaction of, for example, a molecule with a macromolecular target also referred to here as the target of interest (TOI) is dependent on a compatible output technology. Depending on the nature and knowledge surrounding the TOI, whether a receptor, enzyme, regulatory subunit or scaffold, or a sequence-defined nucleic acid folded into a complex tertiary structure, assay strategies can vary widely.
Here we exploit ligand-biased changes in the structural dynamics of the target protein to control reporter alpha complementation allowing a non-competitive, non-functional, non-separation measure of ligand-target interaction.
Using a chemical library of >1,200 compounds enriched for scaffolds known to be associated with the inhibition of firefly luciferase (FLuc) activity (PubChem AIDs 2309) we first illustrate and compare the Structural Dynamics Response (SDR) assay vs. the standard functional FLuc enzyme assay (2). Secondly, we show the specificity and sensitivity of the SDR for the Abelson tyrosine kinase (ABL1) compared to the serine/threonine protein kinase A, using an enriched chemical library of 128 compounds selected, in part, for activity annotated with ABL1 kinase activity using the Pharos database (3).
(1) A. S. Dixon et al., NanoLuc Complementation Reporter Optimized for Accurate Measurement of Protein Interactions in Cells. ACS Chem Biol 11, 400-408 (2016).
Chemistry & Biology, 19, 1060 - 1072 (2012).
(3) K. J. Kelleher et al., Pharos 2023: an integrated resource for the understudied human proteome. Nucleic Acids Res 51, D1405-D1416 (2023).
PROTOCOL TABLE (as described by Inglese J, Shamu CE and Guy RK. 2007)
SEQUENCE No. (e.g., 1, 2, 3, etc.); […] (e.g., C. elegans, Compounds, Incubation, Read, etc.); VALUE and DESCRIPTION.
1. Reagent. Dispense 4 uL PKA-N-HiBiT enzyme per well at a final enzyme concentration of 10 nM in buffer into columns 2-48 of four replicate Greiner 1536-well white,solid bottom high base, medium plates per assay. Dispense respective buffer without enzyme at 4 uL/well in column 1 of assay plates using BioRaptr 2.
2. Compounds. Library compounds added at 23 nL/well by pin transfer. DMSO neutral control and H-89 positive control added at 25 nL/well, transfer by Mosquito dispenser.
3. Incubation. Incubate enzyme and compounds at room temperature for 30 min, protect from light.
4. Reagent. (SDR assay) Add 3 uL/well of Nano-Glo HiBiT reagent (Promega) to assay plates.
5. Incubation. (SDR assay) Incubate enzyme solution HiBiT reagent at room temperature for 10 min, protected from light.
6. Detector. (SDR assay) Luminescence measured using CCD-based camera (ViewLux) with settings as follows: Exposure, 1 sec; Gain, High; Speed, Slow; Binning, 2X.

| SMILES | Potency |
| --- | --- |
| C/C(O)=C(\C#N)C(=O)Nc1cc(Br)ccc1Br | inactive |
| O=[N+]([O-])O[C@H]1CO[C@H]2[C@@H]1OC[C@H]2O[N+](=O)[O-] | inactive |
| N#Cc1cn([C@@H]2O[C@H](CO)[C@H](O)[C@@H]2O)c2ncnc(N)c12 | inactive |
| Cc1[nH]nc2ccc(-c3cncc(OC[C@@H](N)Cc4c[nH]c5ccccc45)c3)cc12 | 197 nM (active) |
| O=C(NCCCNc1nc(Nc2ccc(N3CCOCC3)cc2)ncc1C1CC1)C1CCC1 | inactive |
| CCNC(=O)C[C@@H]1N=C(c2ccc(Cl)cc2)c2cc(OC)ccc2-n2c(C)nnc21 | inactive |
